Experimental data published in paper PMC7862700, “An all-to-all approach to the identification of sequence-specific readers for epigenetic DNA modifications on cytosine”.

Assays:
Test in all cases: DAPPL (digital affinity profiling via proximity ligation, sequencing); 10 mM Tris-HCl pH 7.5, 50 mM NaCl, 1 mM DTT, 4% glycerol, room temperature, 30 min; GST-TFs on glutathione beads, 16-mer random dsDNA library, 0.1% formaldehyde crosslink after washing; high values mean tight binding
ELK1 = biological target: T1, ELK1 (Homo sapiens, UniProt P19419 1-428); settings: protein: recombinant; tags: N-terminal GST; dsDNA, one strand shown
T1 sequence: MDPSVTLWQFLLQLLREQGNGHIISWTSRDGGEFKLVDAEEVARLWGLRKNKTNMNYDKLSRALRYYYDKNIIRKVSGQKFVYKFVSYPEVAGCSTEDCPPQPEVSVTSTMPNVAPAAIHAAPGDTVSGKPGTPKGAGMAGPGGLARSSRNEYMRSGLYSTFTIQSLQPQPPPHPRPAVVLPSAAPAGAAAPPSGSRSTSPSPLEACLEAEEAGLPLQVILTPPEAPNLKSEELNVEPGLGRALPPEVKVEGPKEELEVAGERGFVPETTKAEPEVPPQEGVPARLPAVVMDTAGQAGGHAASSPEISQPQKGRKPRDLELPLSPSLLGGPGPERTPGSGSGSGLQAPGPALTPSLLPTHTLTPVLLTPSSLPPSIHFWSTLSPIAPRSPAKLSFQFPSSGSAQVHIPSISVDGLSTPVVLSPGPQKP
In short: (§1)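 GST fusions of human transcription factors were expressed in yeast and captured with glutathione beads. Once given DNA barcodes and pooled alongside a tag-only sample, they were incubated for 30 min at room temperature with 200 nmole of a random double-stranded 16-mer DNA library in Tris/NaCl/DTT/glycerol buffer, then washed, crosslinked (0.1% formaldehyde), proximity-ligated, PCR-amplified and sequenced on an Illumina NextSeq500. The binding signal of each hexamer is its read frequency for a factor divided by its frequency for the tag-only sample.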

ERG = biological target: T2, ERG (Homo sapiens, UniProt P11308 1-479); settings: protein: recombinant; tags: N-terminal GST; dsDNA, one strand shown
T2 sequence: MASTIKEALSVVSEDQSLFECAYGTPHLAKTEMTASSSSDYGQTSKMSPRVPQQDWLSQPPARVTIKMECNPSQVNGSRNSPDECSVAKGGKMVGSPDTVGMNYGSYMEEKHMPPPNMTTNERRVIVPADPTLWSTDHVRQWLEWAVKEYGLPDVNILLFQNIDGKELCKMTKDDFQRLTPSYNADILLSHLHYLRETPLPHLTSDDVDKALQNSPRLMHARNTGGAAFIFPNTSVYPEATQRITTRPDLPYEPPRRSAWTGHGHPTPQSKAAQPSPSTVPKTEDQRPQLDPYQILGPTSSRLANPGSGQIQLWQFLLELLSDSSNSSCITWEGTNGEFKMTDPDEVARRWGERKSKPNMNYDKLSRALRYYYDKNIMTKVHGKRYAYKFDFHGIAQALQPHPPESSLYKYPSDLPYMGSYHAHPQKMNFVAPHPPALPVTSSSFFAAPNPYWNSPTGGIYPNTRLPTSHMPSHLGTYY
In short: as §1

ELF1 = ELF1 (Homo sapiens, UniProt P32519 1-619); settings: protein: recombinant; tags: N-terminal GST; dsDNA, one strand shown
In short: as §1

EHF = biological target: T3, EHF (Homo sapiens, UniProt Q9NZC4 1-300); settings: protein: recombinant; tags: N-terminal GST; dsDNA, one strand shown
T3 sequence: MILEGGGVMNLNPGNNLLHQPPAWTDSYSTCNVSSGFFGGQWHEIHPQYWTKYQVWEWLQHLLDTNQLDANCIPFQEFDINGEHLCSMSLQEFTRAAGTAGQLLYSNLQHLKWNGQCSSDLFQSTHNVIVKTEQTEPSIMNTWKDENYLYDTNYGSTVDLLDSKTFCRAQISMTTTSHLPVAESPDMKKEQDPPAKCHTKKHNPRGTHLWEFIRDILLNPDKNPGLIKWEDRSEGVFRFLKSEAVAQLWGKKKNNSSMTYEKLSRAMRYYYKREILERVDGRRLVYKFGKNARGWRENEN
In short: as §1

SPI1 = SPI1 (Homo sapiens, UniProt P17947 1-270); settings: protein: recombinant; tags: N-terminal GST; dsDNA, one strand shown
In short: as §1

SPIB = SPIB (Homo sapiens, UniProt Q01892 1-262); settings: protein: recombinant; tags: N-terminal GST; dsDNA, one strand shown
In short: as §1

ELK3 = biological target: T4, ELK3 (Homo sapiens, UniProt P41970 1-407); settings: protein: recombinant; tags: N-terminal GST; dsDNA, one strand shown
T4 sequence: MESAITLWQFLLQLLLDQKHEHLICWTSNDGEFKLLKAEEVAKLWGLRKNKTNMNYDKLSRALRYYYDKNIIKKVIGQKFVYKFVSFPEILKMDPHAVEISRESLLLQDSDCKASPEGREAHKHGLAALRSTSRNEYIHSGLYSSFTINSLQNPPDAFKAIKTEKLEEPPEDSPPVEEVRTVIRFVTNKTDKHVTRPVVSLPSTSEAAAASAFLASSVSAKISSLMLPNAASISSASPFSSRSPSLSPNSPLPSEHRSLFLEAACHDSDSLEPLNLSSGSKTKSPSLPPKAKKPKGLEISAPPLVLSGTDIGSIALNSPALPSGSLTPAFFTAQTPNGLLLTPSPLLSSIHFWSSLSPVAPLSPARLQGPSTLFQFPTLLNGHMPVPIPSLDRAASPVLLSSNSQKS
In short: as §1

HSF1 = HSF1 (Homo sapiens, UniProt Q00613 1-529); settings: protein: recombinant; tags: N-terminal GST; chain copies: 3; dsDNA, one strand shown
In short: as §1

SPIC = biological target: T5, SPIC (Homo sapiens, UniProt Q8N5J4 1-248); settings: protein: recombinant; tags: N-terminal GST; dsDNA, one strand shown
T5 sequence: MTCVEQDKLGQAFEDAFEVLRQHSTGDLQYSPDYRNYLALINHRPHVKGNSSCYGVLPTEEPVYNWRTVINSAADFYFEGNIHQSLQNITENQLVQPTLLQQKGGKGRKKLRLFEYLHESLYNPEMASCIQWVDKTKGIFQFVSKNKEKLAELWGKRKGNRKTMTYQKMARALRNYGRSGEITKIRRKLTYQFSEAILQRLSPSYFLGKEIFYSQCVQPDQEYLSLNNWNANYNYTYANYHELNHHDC
In short: as §1

ELK4 = biological target: T6, ELK4 (Homo sapiens, UniProt P28324-2 1-405); settings: protein: recombinant; tags: N-terminal GST; dsDNA, one strand shown
T6 sequence: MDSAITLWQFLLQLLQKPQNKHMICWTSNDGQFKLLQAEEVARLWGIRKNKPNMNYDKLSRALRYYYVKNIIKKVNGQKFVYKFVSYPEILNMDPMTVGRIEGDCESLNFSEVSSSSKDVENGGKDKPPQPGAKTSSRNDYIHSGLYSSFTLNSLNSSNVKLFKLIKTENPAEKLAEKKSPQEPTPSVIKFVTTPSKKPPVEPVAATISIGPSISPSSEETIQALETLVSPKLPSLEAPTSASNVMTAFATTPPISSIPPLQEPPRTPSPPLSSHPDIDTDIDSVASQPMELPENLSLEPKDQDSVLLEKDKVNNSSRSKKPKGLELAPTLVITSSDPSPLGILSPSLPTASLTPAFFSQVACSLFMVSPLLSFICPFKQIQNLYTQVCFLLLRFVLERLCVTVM
In short: as §1

ETV2 = biological target: T7, ETV2 (Homo sapiens, UniProt O00321 1-342); settings: protein: recombinant; tags: N-terminal GST; dsDNA, one strand shown
T7 sequence: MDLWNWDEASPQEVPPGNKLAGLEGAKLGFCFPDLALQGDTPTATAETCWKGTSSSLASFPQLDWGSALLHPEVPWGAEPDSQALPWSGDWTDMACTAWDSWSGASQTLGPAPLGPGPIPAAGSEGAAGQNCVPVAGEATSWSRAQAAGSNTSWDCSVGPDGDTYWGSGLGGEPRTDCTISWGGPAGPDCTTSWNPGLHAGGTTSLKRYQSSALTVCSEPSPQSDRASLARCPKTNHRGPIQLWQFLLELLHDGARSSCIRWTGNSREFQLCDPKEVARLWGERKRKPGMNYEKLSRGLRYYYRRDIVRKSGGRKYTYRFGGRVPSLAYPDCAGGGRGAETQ
In short: as §1

ELF3 = biological target: T8, ELF3 (Homo sapiens, UniProt P78545 1-371); settings: protein: recombinant; tags: N-terminal GST; dsDNA, one strand shown
T8 sequence: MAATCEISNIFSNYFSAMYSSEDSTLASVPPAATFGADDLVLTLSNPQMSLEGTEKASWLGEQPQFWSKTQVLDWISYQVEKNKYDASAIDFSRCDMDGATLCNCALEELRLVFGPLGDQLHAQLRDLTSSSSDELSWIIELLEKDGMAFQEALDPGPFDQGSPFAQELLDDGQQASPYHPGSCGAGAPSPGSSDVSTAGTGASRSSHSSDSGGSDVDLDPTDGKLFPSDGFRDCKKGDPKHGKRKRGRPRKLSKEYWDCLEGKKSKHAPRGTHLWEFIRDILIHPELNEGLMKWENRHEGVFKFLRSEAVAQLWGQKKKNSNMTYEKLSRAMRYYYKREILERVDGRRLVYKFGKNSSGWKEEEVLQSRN
In short: as §1

ETV1 = ETV1 (Homo sapiens, UniProt P50549 1-477); settings: protein: recombinant; tags: N-terminal GST; dsDNA, one strand shown
In short: as §1

ERF = biological target: T9, ERF (Homo sapiens, UniProt P50548 1-548); settings: protein: recombinant; tags: N-terminal GST; dsDNA, one strand shown
T9 sequence: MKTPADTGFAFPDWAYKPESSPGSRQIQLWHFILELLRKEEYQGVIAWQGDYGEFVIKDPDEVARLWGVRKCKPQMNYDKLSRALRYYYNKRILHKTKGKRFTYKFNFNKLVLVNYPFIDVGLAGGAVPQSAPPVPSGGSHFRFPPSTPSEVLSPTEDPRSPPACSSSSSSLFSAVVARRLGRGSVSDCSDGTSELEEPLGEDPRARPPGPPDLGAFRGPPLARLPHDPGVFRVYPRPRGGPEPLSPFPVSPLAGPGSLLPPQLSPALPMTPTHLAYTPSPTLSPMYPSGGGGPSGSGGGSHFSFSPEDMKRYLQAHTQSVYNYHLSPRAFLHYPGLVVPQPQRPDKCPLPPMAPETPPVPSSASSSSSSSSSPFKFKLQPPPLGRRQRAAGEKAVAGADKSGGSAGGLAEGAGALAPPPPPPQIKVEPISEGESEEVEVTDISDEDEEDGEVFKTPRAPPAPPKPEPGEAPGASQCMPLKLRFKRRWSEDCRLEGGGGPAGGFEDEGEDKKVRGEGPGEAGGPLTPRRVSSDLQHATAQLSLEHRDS
In short: as §1

ETS2 = biological target: T10, ETS2 (Homo sapiens, UniProt P15036 1-469); settings: protein: recombinant; tags: N-terminal GST; dsDNA, one strand shown
T10 sequence: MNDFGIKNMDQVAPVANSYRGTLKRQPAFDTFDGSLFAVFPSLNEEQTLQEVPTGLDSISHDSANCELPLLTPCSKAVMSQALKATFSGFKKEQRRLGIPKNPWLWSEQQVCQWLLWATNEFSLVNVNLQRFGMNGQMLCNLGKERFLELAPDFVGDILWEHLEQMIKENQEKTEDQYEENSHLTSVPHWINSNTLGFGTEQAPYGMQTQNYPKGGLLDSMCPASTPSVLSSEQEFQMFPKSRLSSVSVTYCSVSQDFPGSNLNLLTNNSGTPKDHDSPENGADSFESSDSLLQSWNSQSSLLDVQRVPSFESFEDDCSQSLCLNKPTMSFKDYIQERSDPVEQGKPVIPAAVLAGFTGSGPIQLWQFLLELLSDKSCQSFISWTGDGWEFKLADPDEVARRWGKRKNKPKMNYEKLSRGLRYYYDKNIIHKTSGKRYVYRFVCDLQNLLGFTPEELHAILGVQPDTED
In short: as §1

Sequence of HSF1 (Q00613 whole entry): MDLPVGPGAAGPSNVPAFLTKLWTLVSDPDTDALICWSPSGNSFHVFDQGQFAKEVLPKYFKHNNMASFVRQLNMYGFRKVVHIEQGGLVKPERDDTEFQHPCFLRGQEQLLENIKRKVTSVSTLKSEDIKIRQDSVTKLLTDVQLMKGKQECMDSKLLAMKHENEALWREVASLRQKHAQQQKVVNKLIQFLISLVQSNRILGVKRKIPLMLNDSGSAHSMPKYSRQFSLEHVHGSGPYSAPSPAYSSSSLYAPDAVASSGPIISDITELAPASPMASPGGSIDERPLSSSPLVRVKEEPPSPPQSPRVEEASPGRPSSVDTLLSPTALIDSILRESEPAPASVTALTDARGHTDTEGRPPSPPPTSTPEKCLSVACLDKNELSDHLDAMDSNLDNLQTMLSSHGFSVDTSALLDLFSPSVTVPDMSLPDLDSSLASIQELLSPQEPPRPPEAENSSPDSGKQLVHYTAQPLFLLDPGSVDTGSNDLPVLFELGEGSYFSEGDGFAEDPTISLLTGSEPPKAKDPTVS
Sequence of SPIB (Q01892 whole entry): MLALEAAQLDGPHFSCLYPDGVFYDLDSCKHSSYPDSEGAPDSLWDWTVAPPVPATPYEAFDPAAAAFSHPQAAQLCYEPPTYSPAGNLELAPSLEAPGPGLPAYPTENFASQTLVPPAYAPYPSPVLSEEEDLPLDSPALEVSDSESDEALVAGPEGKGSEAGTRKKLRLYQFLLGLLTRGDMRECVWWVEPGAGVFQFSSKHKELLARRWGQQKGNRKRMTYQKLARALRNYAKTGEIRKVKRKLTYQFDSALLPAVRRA
Sequence of ELF1 (P32519 whole entry): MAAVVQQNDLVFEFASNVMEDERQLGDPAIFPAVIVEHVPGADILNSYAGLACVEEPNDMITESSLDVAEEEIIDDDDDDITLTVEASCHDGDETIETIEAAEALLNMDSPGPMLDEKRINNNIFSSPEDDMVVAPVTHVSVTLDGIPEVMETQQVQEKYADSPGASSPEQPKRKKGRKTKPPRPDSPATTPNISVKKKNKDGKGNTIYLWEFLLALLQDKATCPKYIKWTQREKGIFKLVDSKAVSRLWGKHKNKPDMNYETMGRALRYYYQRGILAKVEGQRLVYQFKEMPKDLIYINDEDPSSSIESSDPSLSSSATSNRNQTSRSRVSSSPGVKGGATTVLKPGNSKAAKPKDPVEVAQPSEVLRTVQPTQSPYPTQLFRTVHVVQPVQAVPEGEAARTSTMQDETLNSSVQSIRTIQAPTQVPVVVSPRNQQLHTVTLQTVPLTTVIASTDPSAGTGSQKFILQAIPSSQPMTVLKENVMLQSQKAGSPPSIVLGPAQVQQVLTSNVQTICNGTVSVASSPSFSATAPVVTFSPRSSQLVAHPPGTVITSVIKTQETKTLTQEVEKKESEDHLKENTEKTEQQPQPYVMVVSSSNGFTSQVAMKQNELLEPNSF
Sequence of ETV1 (P50549 whole entry): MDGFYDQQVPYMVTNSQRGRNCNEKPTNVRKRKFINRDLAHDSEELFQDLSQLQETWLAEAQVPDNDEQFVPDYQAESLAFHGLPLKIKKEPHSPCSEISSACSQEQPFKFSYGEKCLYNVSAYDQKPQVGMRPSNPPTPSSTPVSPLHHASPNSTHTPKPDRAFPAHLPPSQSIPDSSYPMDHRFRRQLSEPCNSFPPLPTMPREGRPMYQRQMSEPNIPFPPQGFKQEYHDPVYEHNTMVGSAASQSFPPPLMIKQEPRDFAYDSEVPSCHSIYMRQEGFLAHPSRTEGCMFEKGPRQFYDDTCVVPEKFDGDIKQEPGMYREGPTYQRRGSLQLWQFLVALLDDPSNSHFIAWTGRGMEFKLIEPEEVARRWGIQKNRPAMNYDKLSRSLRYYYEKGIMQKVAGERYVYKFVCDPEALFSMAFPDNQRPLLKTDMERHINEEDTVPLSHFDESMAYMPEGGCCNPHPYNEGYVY

Sequence: CGCAAA
- binding signal (ELK1): 1.01 fold enrichment (6-mer frequency, TF over GST control)
- binding signal (ERG): 1.04 fold enrichment (6-mer frequency, TF over GST control)
- binding signal (ELF1): 1 fold enrichment (6-mer frequency, TF over GST control)
- binding signal (EHF): 1.03 fold enrichment (6-mer frequency, TF over GST control)
- binding signal (SPI1): 1.05 fold enrichment (6-mer frequency, TF over GST control)
- binding signal (SPIB): 1.02 fold enrichment (6-mer frequency, TF over GST control)
- binding signal (ELK3): 1.08 fold enrichment (6-mer frequency, TF over GST control)
- binding signal (HSF1): 1.01 fold enrichment (6-mer frequency, TF over GST control)
- binding signal (SPIC): 1.02 fold enrichment (6-mer frequency, TF over GST control)
- binding signal (ELK4): 1.03 fold enrichment (6-mer frequency, TF over GST control)
- binding signal (ETV2): 1.07 fold enrichment (6-mer frequency, TF over GST control)
- binding signal (ELF3): 1.13 fold enrichment (6-mer frequency, TF over GST control)
- binding signal (ETV1): 1.11 fold enrichment (6-mer frequency, TF over GST control)
- binding signal (ERF): 1.1 fold enrichment (6-mer frequency, TF over GST control)
- binding signal (ETS2): 1.06 fold enrichment (6-mer frequency, TF over GST control)

Sequence: CGAAGA
- binding signal (HSF1): 1.19 fold enrichment (6-mer frequency, TF over GST control)

Sequence: AGGTTC
- binding signal (HSF1): 1.18 fold enrichment (6-mer frequency, TF over GST control)
